The text below walks through data of PubChem BioAssay.

Activity calls are given as the source filed them.

Assay [1] in a line: optical density shifts of acrAB sulA E. coli – strain DRC41, OD650, 48 h, E. coli filamentation inducer project, primary screen (AID 1152).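 Note: E. coli MC1000 strain DRC41 lacking acrAB efflux pump and sulA.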 The following applies: higher = more signal, called active from +8 up or from −8 down.
Assay [2] in a line: probe aLefty1 binding on compound microarray – biochemical, small-molecule microarray, 635/667 nm fluorescence, primary screen (AID 1153).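 Note: score merges spot fluorescence with signal-to-noise ratio from the scanned slide images.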 The following applies: higher = more signal.
Assay [3] is described as follows: plasmodial surface anion channel blockers, osmotic lysis – cell-based, P. falciparum Indochina, OD700, 1 h, primary screen (AID 1154). Conditions: P. falciparum Indochina infected RBC osmotic lysis, higher = more signal, called active from +8 up or from −8 down.
A short description of assay [4]: plasmodial surface anion channel blockers, osmotic lysis – cell-based, P. falciparum Indochina, OD700, 2 h, primary screen (AID 1155).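 Note: lysis reports solute entry through the parasite surface anion channel PSAC.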 Conditions: P. falciparum Indochina infected erythrocytes, higher = more signal, called active from +8 up or from −8 down.
Assay [5] is described as follows: changes in parasitized red cell lysis, either direction – P. falciparum Indochina, OD700, 3 h, PSAC antagonist project, primary screen (AID 1156). The following applies: P. falciparum-infected erythrocytes, osmotic lysis, higher = more signal, called active from +8 up or from −8 down.
Assay [6] can be described thus: plasmodial surface anion channel blockers, osmotic lysis – cell-based, P. falciparum Indochina, OD700, 18 h, primary screen (AID 1157). Conditions: P. falciparum Indochina infected erythrocytes, osmotic lysis OD700, 18 h; higher = more signal, called active from +8 up or from −8 down.
Assay [7] can be described thus: S6 kinase pathway phospho-S6 level changes – cell-based, A549, cytoblot, luminescence, serum-stimulated, primary screen (AID 1158).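 Note: serum-stimulated A549 lung adenocarcinoma cells; signal is phosphorylated S6 detected by cytoblot immunostaining with HRP secondary.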 Conditions: 5 h, higher = more signal.
The target of assay [8] is NADPH oxidase 2 (Homo sapiens) (UniProt P04839). Briefly: compounds shifting NOX2 Amplex Red fluorescence – cell-based, HEK293-NOX2, PMA-stimulated, NOX inhibitor project, primary screen (AID 1159). Note: test concentration not given here. Conditions: 45 min, higher = more signal, called active from +8 up or from −8 down.
The target in assay [9] is NADPH oxidase 4 (Homo sapiens) (UniProt Q9NPH5). The experiment in a line: compounds shifting NOX4 Amplex Red fluorescence – cell-based, HEK293-NOX4, tetracycline-induced, NOX inhibitor project, primary screen (AID 1160). Conditions: HEK293-NOX4, Amplex Red H2O2 fluorescence, 45 min; higher = more signal, called active from +8 up or from −8 down.
In assay [10] the target is NADPH oxidase 5 (Homo sapiens) (UniProt Q96PH1). The experiment in a line: compounds shifting NOX5 Amplex Red fluorescence – cell-based, HEK293-NOX5, NOX inhibitor project, primary screen (AID 1161). The following applies: HEK293-NOX5, ionomycin, 45 min, higher = more signal.
Assay [11] in a line: compound effects on lung adenocarcinoma cell viability – A549, calcein-AM fluorescence, 48 h, basal, profiling panel (AID 1162). Note: test concentration not given here. Conditions: higher = more signal.
A short description of assay [12]: compound effects on differentiated 3T3-L1 adipocyte viability – cell-based, 3T3-L1 adipocytes, calcein-AM fluorescence, 48 h, basal, profiling panel (AID 1163). Note: test concentration not given here. The following applies: 3T3-L1 adipocytes viability, higher = more signal.
The nature of assay [13]: compound effects on hepatocellular carcinoma cell viability – HepG2, calcein-AM fluorescence, 48 h, basal, profiling panel (AID 1164). Note: test concentration not given here. The following applies: higher = more signal.
Assay [14] can be described thus: compound effects on multiple myeloma cell viability – MM1S, calcein-AM fluorescence, 48 h, basal, profiling panel (AID 1165).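 Note: viability of MM1S multiple myeloma cells under basal unstimulated conditions; test concentration not given here.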 The following applies: higher = more signal.
Assay [15] is described as follows: calcein-AM signal in unstimulated myeloma cells – cell-based, calcein-AM fluorescence, 48 h, PK04 Diversity Set, profiling panel (AID 1166).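 Note: cells grown under basal conditions without added stimulus; test concentration not given here.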 The following applies: RPMI8226 myeloma viability, higher = more signal.
Assay [16] can be described thus: JC-1 mitochondrial signal, unstimulated HepG2 cells – cell-based, JC-1 fluorescence, 24 h, 100 nL compound, profiling panel (AID 1167). Note: test concentration not given here. Conditions: HepG2 mitochondrial potential, higher = more signal.
Assay [17] in a line: JC-1 mitochondrial signal, unstimulated adipocytes – cell-based, JC-1 fluorescence, 3T3-L1 adipocytes, 24 h, 100 nL compound, profiling panel (AID 1168). Note: test concentration not given here. The following applies: JC-1 mitochondrial fluorescence, higher = more signal, called active from +8 up or from −8 down.
Assay [18] is described as follows: JC-1 mitochondrial signal, unstimulated myeloma cells – cell-based, JC-1 fluorescence, RPMI8226, 24 h, 100 nL compound, profiling panel (AID 1169). Note: test concentration not given here. The following applies: JC-1 mitochondrial potential fluorescence, higher = more signal.
A short description of assay [19]: JC-1 mitochondrial signal, unstimulated MM1S myeloma – cell-based, JC-1 fluorescence, 24 h, 100 nL compound, profiling panel (AID 1170). Note: test concentration not given here. Conditions: MM1S mitochondrial potential, higher = more signal.
Assay [20] can be described thus: resazurin metabolic signal in A549 cells – cell-based, resazurin fluorescence, 24 h, PK04 Diversity Set, profiling panel (AID 1171). Note: test concentration not given here. Conditions: A549 viability, higher = more signal, called active from +8 up or from −8 down.

Chain of NADPH oxidase 4 (Homo sapiens) (Q9NPH5 whole entry, looked up): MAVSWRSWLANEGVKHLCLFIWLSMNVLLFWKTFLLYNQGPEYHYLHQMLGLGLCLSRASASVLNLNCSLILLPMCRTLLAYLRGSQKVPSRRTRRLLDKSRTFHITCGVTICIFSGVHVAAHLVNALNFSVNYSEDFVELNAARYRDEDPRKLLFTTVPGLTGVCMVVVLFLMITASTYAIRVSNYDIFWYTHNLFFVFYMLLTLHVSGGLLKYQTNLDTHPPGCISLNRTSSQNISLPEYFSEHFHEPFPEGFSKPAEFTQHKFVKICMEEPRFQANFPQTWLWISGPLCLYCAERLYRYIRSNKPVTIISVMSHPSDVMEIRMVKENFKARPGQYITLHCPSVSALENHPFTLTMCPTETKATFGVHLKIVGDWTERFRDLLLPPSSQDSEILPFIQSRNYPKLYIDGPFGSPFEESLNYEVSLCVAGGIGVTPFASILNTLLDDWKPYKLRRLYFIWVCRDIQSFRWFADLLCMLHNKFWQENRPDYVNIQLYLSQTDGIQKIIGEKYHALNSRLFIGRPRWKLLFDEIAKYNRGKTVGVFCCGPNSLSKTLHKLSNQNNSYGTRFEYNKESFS
Chain of NADPH oxidase 5 (Homo sapiens) (Q96PH1 whole entry, looked up): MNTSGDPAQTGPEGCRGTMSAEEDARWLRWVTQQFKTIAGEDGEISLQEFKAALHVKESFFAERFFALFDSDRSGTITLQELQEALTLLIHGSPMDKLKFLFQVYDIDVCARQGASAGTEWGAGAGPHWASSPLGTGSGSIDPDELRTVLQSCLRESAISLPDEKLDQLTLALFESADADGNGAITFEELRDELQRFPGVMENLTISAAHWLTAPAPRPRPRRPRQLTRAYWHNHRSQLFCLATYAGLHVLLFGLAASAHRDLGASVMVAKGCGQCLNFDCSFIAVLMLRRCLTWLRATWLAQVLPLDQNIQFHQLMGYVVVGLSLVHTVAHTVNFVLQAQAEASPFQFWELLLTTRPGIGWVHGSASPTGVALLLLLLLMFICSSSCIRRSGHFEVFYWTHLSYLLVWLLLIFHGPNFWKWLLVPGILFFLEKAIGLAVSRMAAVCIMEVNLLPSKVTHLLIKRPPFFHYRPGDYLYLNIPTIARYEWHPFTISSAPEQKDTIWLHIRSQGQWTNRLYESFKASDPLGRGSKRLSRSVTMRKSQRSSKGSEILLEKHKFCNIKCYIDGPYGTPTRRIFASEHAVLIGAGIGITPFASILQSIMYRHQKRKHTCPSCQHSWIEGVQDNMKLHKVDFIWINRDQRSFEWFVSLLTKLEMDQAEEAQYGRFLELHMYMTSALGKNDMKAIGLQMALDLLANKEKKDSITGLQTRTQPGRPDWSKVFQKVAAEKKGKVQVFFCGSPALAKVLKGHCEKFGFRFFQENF
Chain of NADPH oxidase 2 (Homo sapiens) (P04839 whole entry, looked up): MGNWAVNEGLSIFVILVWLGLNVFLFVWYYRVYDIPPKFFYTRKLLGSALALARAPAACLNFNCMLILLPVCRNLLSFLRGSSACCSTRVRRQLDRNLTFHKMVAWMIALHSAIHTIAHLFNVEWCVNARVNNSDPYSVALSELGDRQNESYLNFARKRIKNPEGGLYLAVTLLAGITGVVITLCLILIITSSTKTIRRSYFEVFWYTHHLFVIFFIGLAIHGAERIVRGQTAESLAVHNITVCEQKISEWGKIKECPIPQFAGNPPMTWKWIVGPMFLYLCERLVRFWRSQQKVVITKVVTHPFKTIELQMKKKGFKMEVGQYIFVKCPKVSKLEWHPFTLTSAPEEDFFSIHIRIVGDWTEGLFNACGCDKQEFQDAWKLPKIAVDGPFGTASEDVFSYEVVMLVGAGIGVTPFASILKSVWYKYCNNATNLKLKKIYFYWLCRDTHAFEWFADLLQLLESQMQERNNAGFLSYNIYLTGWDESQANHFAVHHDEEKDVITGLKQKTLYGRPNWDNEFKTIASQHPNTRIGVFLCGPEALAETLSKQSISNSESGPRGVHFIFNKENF

Consider `COCCOC(=O)N1C(=O)[C@@]2(c3cc(C#CCCO)ccc31)[C@H](c1ccccc1OCCO)N1[C@H](c3ccccc3)[C@H](c3ccccc3)OC(=O)[C@H]1[C@@H]2C(=O)N1CCc2cc(OC)c(OC)cc2C1`, for which the z-score in assay [1] is 0.891 (inactive); in [3], 2.43 (inactive); in assay [4], 1.97 (inactive); in [5] it was 0.276 (inactive); in assay [6], 1.12 (inactive); in [7], 0.199. The z-score in assay [8] was 1.15 (inactive); in assay [9], 1.15 (inactive); in [10], 0.0359; in assay [11], 1.14; in assay [12] it was 0.251; in [13] it was 1.37. Further, the z-score was 0.713 in assay [14]; 0.503 in [15]; 1.13 in assay [16]; 0.808 (inactive) in assay [17]; -0.361 in assay [18]; -1.04 in assay [19]. In addition, in [20], the z-score is 0.646 (inactive). Besides, the composite z-score in assay [2] worked out at 0.265.

With `C=CCC(OC(C)=O)[C@@H]1[C@@H](N(Cc2cccc3ccccc23)C(=O)c2ccc(-c3ccccc3)cc2)c2cc(OCCCO)ccc2N1C(=O)c1ccc2ccccc2n1` (stereo not given in full), the z-score in assay [1] was -0.688 (inactive); in [3] it was 0.0025 (inactive); in assay [4], -0.232 (inactive); in assay [5], -0.44 (inactive); in assay [6], -0.0821 (inactive); in assay [7], 1.14. Further, the z-score is -0.0242 (inactive) in assay [8]; 1.04 (inactive) in assay [9]; 1.48 in assay [10]; -0.421 in assay [11]; 0.587 in assay [12]; 0.589 in [13]. Besides, the z-score was -0.848 in assay [14]; -0.842 in [15]; 1.08 in [16]; -0.12 (inactive) in assay [17]; 0.61 in [18]; -0.0192 in [19]. In assay [20], the z-score is 0.701 (inactive). This molecule came in with a composite z-score in assay [2] of 0.123.

`COc1ccc([Si](C)(C)[C@H]2[C@H](CCO)O[C@@]3(C(=O)N(Cc4ccc(N5CCOC5=O)cc4)c4ccccc43)[C@@H]2C)cc1`: the z-score in assay [1] is 0.257 (inactive); in assay [3], 34.9 (active); in assay [4], 32.8 (active); in [5] it was 1.63 (inactive); in assay [6] it was 6.38 (inactive); in assay [7] it was 0.419. In addition, the z-score is -0.372 (inactive) in assay [8]; 1.75 (inactive) in assay [9]; 0.908 in [10]; -0.108 in [11]; 0.684 in assay [12]; -0.591 in assay [13]. Further, the z-score is -2.54 in assay [14]; -3.98 in assay [15]; 0.137 in assay [16]; 1.82 (inactive) in assay [17]; -0.992 in assay [18]; -1.49 in assay [19]. The z-score in assay [20] is -1.54 (inactive). Moreover, in assay [2], the composite z-score stood at 0.203.

Take `COCCCNC(=O)[C@@H]1c2ccccc2C(=O)N(C2CCCCC2)[C@H]1c1ccc(CO)cc1`: the z-score is 0.416 (inactive) in assay [1]; 0.794 (inactive) in assay [3]; -0.0928 (inactive) in assay [4]; 0.65 (inactive) in assay [5]; -0.51 (inactive) in assay [6]; 2.35 in [7]. For the same molecule, the z-score in assay [8] was 0.422 (inactive); in assay [9], -1.61 (inactive); in [10], -0.915; in [11], 1.83; in assay [12], 1.15; in [13], 1.05. Besides, the z-score was 0.777 in [14]; -0.559 in [15]; 2.49 in assay [16]; -0.154 (inactive) in assay [17]; 0.107 in [18]; -1.17 in assay [19]. Moreover, the z-score in [20] is 1.19 (inactive). Further, the composite z-score in assay [2] worked out at 0.0839.
